# Bioassay records deposited in PubChem by National Center for Advancing Translational Sciences (NCATS).
# An excerpt weighted towards active compounds, which were near 7% of everything screened.
# D3 antag: blocks the human D3 dopamine receptor. D3R cells, DiscoveRx beta-arrestin luminescence, antagonist mode; stronger effect = lower value. P35462. 360,000 tested, 2.5% active. max response, negative = inhibition, %. AID 652054; in the data active = max response below about -50%; inconclusive = no clear call, values can overlap the other calls; also: % is scaled to controls: 0 for no effect and ±100 for the full control effect
# Target sequence (P35462 whole entry, looked up): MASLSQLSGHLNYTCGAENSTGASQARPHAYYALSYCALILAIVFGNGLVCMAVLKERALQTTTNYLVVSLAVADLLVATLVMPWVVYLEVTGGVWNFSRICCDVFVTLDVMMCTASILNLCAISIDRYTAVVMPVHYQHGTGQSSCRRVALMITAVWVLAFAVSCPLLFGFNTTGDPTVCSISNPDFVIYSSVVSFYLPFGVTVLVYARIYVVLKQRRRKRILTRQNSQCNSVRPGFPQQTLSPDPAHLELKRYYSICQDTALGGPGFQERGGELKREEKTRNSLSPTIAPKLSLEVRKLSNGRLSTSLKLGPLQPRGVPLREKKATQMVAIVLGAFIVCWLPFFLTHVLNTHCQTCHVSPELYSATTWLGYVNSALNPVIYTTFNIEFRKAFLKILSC
#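 Cells expressing the human receptor were seeded at 1500 cells/well, incubated overnight at 37 degrees C in 5% CO2, then exposed to library compounds with dopamine controls for 90 minutes at 37 degrees C before luminescent detection.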
# a7 integrin act: activators of alpha7 integrin expression for muscular dystrophy | alpha7betagal myoblasts, beta-gal FDG fluorescence, 48 h | Potency, µM (highest dose often 38.3 µM), inactives show top-dose activation, usual class: activators | 350,000 tested, 0.064% active | AID 624291;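 also: potency is read from the fitted curve at half-maximal effect; 100% = response of the positive control SU9516; nearly all actives have a fitted effect of over 60% in size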
#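 Alpha7betagal+/- myoblasts (passage 13) were plated 16-24 hr, then exposed to compounds (1:260 dilution of DMSO stock) for 48 hours at 37C. After MPER lysis, β-galactosidase reporter activity was read as FDG fluorescence (ex 480/em 540) after 30 minutes.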
# D3 ag: activates the human D3 dopamine receptor; P35462; D3R DiscoveRx beta-arrestin cells, luminescence, 90 min; max activation, %; 410,000 tested, 0.58% active; AID 652048; in the data active = max activation above about 30%; also: 0% is about no effect
#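 Agonist-mode cell screen: cells plated at 1500/well and incubated overnight at 37 °C, then exposed to library compounds for 90 min at 37 °C. Detection reagent was added for 30–60 min at room temperature, and luminescence was read.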
# ATXN2 expr inh: ATXN2 expression inhibition; HEK-293 ATXN2-luciferase reporter, luminescence, 24 h; Potency, µM (series often up to 57 µM), for the others: at the highest dose activity change, negative = inhibition, most hits filed as inhibitors; 360,000 tested, 0.72% active; also: potency is read from the fitted curve at half-maximal effect; % is scaled to controls: 0 for no effect and ±100 for the full control effect; nearly all actives have a fitted effect of over 55% in size
#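 qHTS (up to 57 uM final) was run with 24 h compound exposure of reporter cells at 37 °C. Each well was multiplexed: SteadyGlo luminescence measured ATXN2-luciferase expression after a fluorogenic Gly-Phe-AFC viability readout (25 uM final).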
# IL-1B inflam inh: blocks inflammasome-driven IL-1 beta release; 360,000 tested, 4.7% active; THP-1 LPS/ATP IL-1B secretion, AlphaLISA, 16 h; stronger effect = lower value; activity change, % at 57.5 µM; in the data active = activity change below about -50%; inconclusive = mostly about -30% to -49%; also: % is scaled to controls: 0 for no effect and ±100 for the full control effect
#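 THP-1 cells pretreated 1 hr with compounds (up to 57.5 uM final), then stimulated with LPS (250 ng/mL final) plus ATP (1.25 mM final); secreted IL-1B measured by AlphaLISA after 16 hr, decreased signal indicating inhibition.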
# S2 tox: viability counter-screen for ATXN expression inhibitors | S2 cells (HEK-293 line with an ATXN2-luciferase reporter) viability, CellTiter-Fluor protease fluorescence, 24 h | Potency, µM (series often up to 56.7 µM), most hits filed as cytotoxic | 400,000 tested, 0.49% active | AID 651635; also: potency is read from the fitted curve at half-maximal effect; nearly all actives have a fitted effect of over 40% in size
# * = called active by the depositor; i = inactive; ? = inconclusive; / = no result given. Unless noted, calls follow the shape of the dose curve; as a rule, active = well fitted curve in the direction sought with a large enough effect; inconclusive = small, poorly fitted or top-dose-only effect, or another doubt; inactive = no such curve, though single readings can be large; an effect the other way counts as inactive or inconclusive.
SMILES,D3 antag,a7 integrin act,D3 ag,ATXN2 expr inh,IL-1B inflam inh,S2 tox
Cn1c(-c2ccc(Cl)cc2)cnc1NCc1cc2c(cc1[N+](=O)[O-])OCO2,-5,-6%,-6,-9%,-82*,?
Cc1cccc(N(C)S(=O)(=O)c2c(C)noc2C)c1,-24,29%,-2,/,14,i
COc1cc(O)c(C(CCN2CCN(c3ccccc3)CC2)c2ccc3c(c2)OCO3)c(OC)c1 (stereo not drawn),-108*,-14%,-63,2%,?,i
Cc1cccc(NC(=S)NC2CCSc3ccccc32)c1 (stereo not drawn),-16,-35%,5,3%,-61*,i
Cc1ccc(CNC(=O)c2cn(C3CCCCC3)c(=O)c3c2c2ccccc2n3C)o1,-75*,9%,-2,4%,-86*,i
CCc1ccc2[nH]c(=O)c(CN(Cc3ccccc3OC)Cc3nnnn3Cc3ccco3)cc2c1,15,-45%,1,?,-82*,?
CCCOc1ccc(NC(=O)CC2C(=O)N(CC)C(=S)N2CCCN2CCN(Cc3ccccc3)CC2)cc1 (stereo not drawn),-18,-27%,-22,?,-100*,?
Oc1c(Br)cc(Br)cc1CNc1cccc2cccnc12,-58*,13µM*,-3,/,0,i
CCN1CCCC1CNC(=O)c1[nH]c2ccc(OC)cc2c1C (stereo not drawn),-61*,16%,-15,2%,-7,i
Cc1cccc2c1-c1sc(C(=O)Nc3cccc([N+](=O)[O-])c3C)cc1CO2,-17,0%,-29,-24%,-52*,i
COc1cc(C2C(c3ccccc3)C(c3cc(OC)cc(=O)o3)C2c2ccccc2)oc(=O)c1 (stereo not drawn),5,15%,-11,-22%,?,i
CCOC(=O)CSCC(=O)Nc1cc(C)ccc1C,16,12%,-24,1%,24,i
O=C(C1=C[C@@H](c2coc3ccccc3c2=O)C[C@@H](OCc2ccc(CO)cc2)O1)N1CCN(Cc2ccccc2)CC1,3,-16%,-40,?,?,?
O=C(Nc1ccc2nc(-c3ccccc3)oc2c1)c1ccco1,13,3%,-3,8%,35,i
CNc1nc(Cl)nc2ncn(C)c12,-20,27%,-7,-4%,-6,i
CC(C)n1c(O)c(N=NC(=O)CNC(=O)Cc2ccc(Cl)cc2)c2ccccc21,-15,-9%,-3,3%,-13,i
CCOC(=O)COc1c(Br)cc(/C=C2\SC(=O)N(CC(=O)N3CCCC3)C2=O)cc1OC,0,-4%,2,3%,-51*,i
N#Cc1ccc(-c2csc(NC(=O)/C=C/c3cccs3)n2)cc1,52,13%,9,4%,-5,i
CN(Cc1ccccc1)c1ccc(C(CC(N)=O)NC(=O)c2ccc(Br)cc2)cc1[N+](=O)[O-] (stereo not drawn),-52*,11%,-52,?,24,?
COc1ccc(NC(=S)NC(NC(=O)CCl)C(Cl)(Cl)Cl)c([N+](=O)[O-])c1 (stereo not drawn),24,-39%,5,/,-50*,?
CSc1ncc(Cl)c(C(=O)Nc2c(C(=O)Nc3cccc(C)c3)oc3ccccc23)n1,/,/,-8,13%,/,i
CN(C)c1c([N+](=O)[O-])cc2[nH]c(=O)[nH]c2c1[N+](=O)[O-],-69*,3%,-16,6%,-7,i
C/C(=N\NC(=O)CN1CCN(S(=O)(=O)c2ccc(C)cc2)CC1)c1cccnc1,-52*,-23%,-17,-8%,24,i
CC(C)(O)C#Cc1ccccc1C(=O)NC(CC(N)=O)C(=O)O (stereo not drawn),12,7%,-1,4%,17,i
CC(=O)/C(=N\Nc1ccccc1)Sc1nnc(-c2ccccc2)n1-c1ccccc1,-97*,-5%,-6,-5%,6,i
COc1ccc(-c2noc3c2-c2nc(C(C)C)sc2CC3)cc1,114,4%,-3,9%,20,i
c1ccc(COc2cccc(CNCc3cccnc3)c2)cc1,-23,17%,-10,3%,-1,i
CN(C)c1ccc(/C=C2\C(=N)N3N=C(CC(=O)N4CCCCC4)SC3=NC2=O)cc1,-3,2%,-8,7%,13,i
